# Experimental data published in PubChem BioAssay.
# The source made the active and inactive calls. Rule as the data show it, unless noted: active = inhibition above about 80%; inactive = the rest.
# Experiments:
# [1] = sensitizers of A549 cells to miR-34 induction, primary screen, imaging, A549 dox-inducible miR-34, nuclei and caspase counts (AID 1347080;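 active = compounds whose cell count with miR-34 switched on is under 0.7 times the count with it off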); details: A549 miR-34 inducible, Hoechst nuclei count, 48 h
# [2] = survival rescue of mitochondrial mutant cells in low glucose, primary screen, MELAS cybrids, Rieske KO mouse fibroblasts, CellTiter-Glo (AID 1508586);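 also: z relative to plate mean and SD of compound and empty wells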
# [3] = LFS_MB_P medulloblastoma growth inhibition, cell-based, chromothripsis tumors, cisplatin or BGB combos (AID 1671449); details: LFS_MB_P medulloblastoma cells;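 also: cells exposed for 96 hours; 0% = vehicle DMSO and 100% = killing by high DMSO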
# [4] = HDN33 neuroblastoma growth inhibition, cell-based, chromothripsis tumors, cisplatin or BGB combos (AID 1671450); details: HDN33 neuroblastoma cells, stronger effect = higher value;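 also: cells exposed to compound for four days; 0% = vehicle DMSO and 100% = cell killing by high DMSO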
# [5] = ICB984 medulloblastoma cell growth inhibition, synergistic combos for chromothripsis tumors, cisplatin or BGB combos (AID 1671451; call rule not given here;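 also: cells exposed for 96 hours before readout; 0% = vehicle DMSO and 100% = killing by high DMSO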); details: ICB984 medulloblastoma cells, drug combinations, stronger effect = higher value
# [6] = LFS_MB_1R medulloblastoma cell growth inhibition, synergistic combos for chromothripsis tumors, cisplatin or BGB combos (AID 1671452); details: LFS_MB_1R medulloblastoma cells, stronger effect = higher value;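 also: cells exposed for 96 hours before readout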
# [7] = HTB85 osteosarcoma cell growth inhibition, synergistic combos for chromothripsis tumors, BGB or cisplatin IC20 combos (AID 1671453); details: HTB85 osteosarcoma cells, drug combinations, stronger effect = higher value;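 also: cells exposed for 96 hours before readout; 0% = vehicle DMSO and 100% = high DMSO killing control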
# [8] = CRL2098 osteosarcoma cell growth inhibition, synergistic combos for chromothripsis tumors, BGB or cisplatin IC20 combos (AID 1671454); details: CRL2098 osteosarcoma cells, drug combinations, stronger effect = higher value;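 also: cells exposed for 96 h before readout; 0% = vehicle DMSO and 100% = killing by high DMSO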
# [9] = HD-MB03 medulloblastoma cell growth inhibition, synergistic combos for chromothripsis tumors, BGB or cisplatin IC20 combos (AID 1671455; in the data active = inhibition above about 83%;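 also: 0% = vehicle DMSO and 100% = high DMSO as cytotoxic control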); details: HD-MB03 medulloblastoma cells, stronger effect = higher value
# [10] = UWB1.289 ovarian carcinoma cell growth inhibition, synergistic combos for chromothripsis tumors, BGB or cisplatin combos (AID 1671456); details: UWB1.289 ovarian carcinoma cells, stronger effect = higher value;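 also: cells exposed to compound for four days; 0% = vehicle DMSO and 100% = killing by high DMSO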
# [11] = LFS_MB_2R medulloblastoma cell growth inhibition, synergistic combos for chromothripsis tumors, cisplatin combos (AID 1671457); details: LFS_MB_2R medulloblastoma cells, stronger effect = higher value;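 also: cells exposed to compound for four days before readout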
# [12] = MDA-MB-436 breast carcinoma cell growth inhibition, synergistic combos for chromothripsis tumors, BGB or cisplatin combos (AID 1671458; call rule not given here;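 also: cells exposed for 96 hours; 0% = vehicle DMSO and 100% = killing by high DMSO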); details: MDA-MB-436 breast carcinoma growth inhibition, drug combinations, stronger effect = higher value
# [13] = UWB1.289_BRCA1 ovarian cancer growth, cell-based, BGB or cisplatin combinations (AID 1671459); details: UWB1.289 BRCA1 ovarian carcinoma, drug combinations, stronger effect = higher value
# [14] = human astrocyte viability loss, single and combined drugs, cytotoxicity control for chromothriptic childhood tumor combination screen, cell-based, BGB or cisplatin IC20 combos (AID 1671460); details: Human astrocytes, drug combinations, stronger effect = higher value;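 also: cells exposed to compounds for 96 hours before viability readout; 0% = vehicle and 100% = killing control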
# [15] = growth inhibition of BT084 medulloblastoma cells, cell-based, ICGC_MB145, cisplatin and BGB IC40 combos (AID 1671461); details: drug combinations, stronger effect = higher value;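 also: cells exposed to drugs for 96 hours; 0% = vehicle DMSO and 100% = high DMSO full killing control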
# [16] = growth inhibition of RCMB18 medulloblastoma cells, cell-based, cisplatin and BGB IC40 combos (AID 1671462); details: stronger effect = higher value;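 also: cells exposed to compound for four days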
# [17] = growth inhibition of CRL1545 osteosarcoma cells, cell-based, cisplatin and BGB IC20 combos (AID 1671464); details: stronger effect = higher value;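 also: cells exposed to compound for 96 hours before readout; 0% = vehicle DMSO and 100% = high DMSO killing control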
# [18] = measured here: combination with BGB IC40, at 0.05 µM
# [19] = measured here: with BGB IC20 combination, at 0.5 µM
# [20] = measured here: with cisplatin IC20 combination, at 0.5 µM
# [21] = measured here: combination with cisplatin, at 0.5 µM
# [22] = measured here: combination with cisplatin, at 5 µM
smiles,measurement,setting,value
NC(=S)NN=Cc1ncccc1N,fold change,"[1]; stronger effect = lower value, cell number ratio, induced over uninduced",1.15 (inactive)
same,fold change,[1]; measured here: relative caspase fold change +Dox/-Dox,0.619
same,cell count,"[1]; measured here: total cells with miR-34 induction, stronger effect = lower value",1840
same,cell count,[1]; measured here: total cells without miR-34 induction,1600
same,z-score,"[2]; MELAS cybrid survival, CellTiter-Glo 48 h, stronger effect = higher value",1.28
same,z-score,"[2]; Rieske KO mouse fibroblast survival, CellTiter-Glo 72 h",3.3
same,inhibition,"[3]; at 0.5 µM, stronger effect = higher value",-16.7% (inactive)
same,inhibition,"[3]; measured here: combination with BGB IC20, at 0.005 µM",-2.55%
same,inhibition,"[3]; measured here: combination with BGB IC40, at 0.005 µM",-23%
same,inhibition,[3]; [18],-3.08%
same,inhibition,"[3]; measured here: combination with cisplatin, at 0.5 µM, stronger effect = higher value",-29.8%
same,inhibition,"[3]; measured here: combination with cisplatin, at 5 µM, stronger effect = higher value",-31.8%
same,inhibition,"[4]; BGB combo, at 5 µM",85%
same,inhibition,[4]; at 0.5 µM,11.9% (inactive)
same,inhibition,"[4]; cisplatin combo, at 5 µM",80.1%
same,inhibition,[4]; [19],3.11%
same,inhibition,[4]; [20],14.3%
same,inhibition,"[4]; single agent, at 5 µM",84.5%
same,inhibition,"[5]; BGB IC20 combo, at 0.005 µM",-9.24%
same,inhibition,"[5]; BGB IC40 combo, at 0.005 µM",-38.2%
same,inhibition,"[5]; BGB IC40 combo, at 0.05 µM",-31.3%
same,inhibition,[5]; at 0.5 µM,-16.4% (inactive)
same,inhibition,"[5]; cisplatin combo, at 0.05 µM",-36.5%
same,inhibition,"[5]; cisplatin combo, at 0.5 µM",-17.6%
same,inhibition,"[5]; cisplatin combo, at 5 µM",-14.8%
same,inhibition,"[5]; measured here: 5 uM single agent, at 5 µM",-38.9%
same,inhibition,[6]; at 0.5 µM,-7% (inactive)
same,inhibition,[6]; [18],-3.08%
same,inhibition,[6]; [21],22.7%
same,inhibition,[6]; [22],-19.1%
same,inhibition,[7]; at 0.5 µM,-8.27% (inactive)
same,inhibition,"[7]; measured here: with BGB IC20, at 0.5 µM",-17.3%
same,inhibition,"[7]; measured here: with BGB IC20, at 5 µM",67.1%
same,inhibition,"[7]; measured here: with cisplatin IC20, at 0.5 µM",-3.68%
same,inhibition,"[7]; measured here: with cisplatin IC20, at 5 µM",77.8%
same,inhibition,"[7]; single agent, at 5 µM",84.1%
same,inhibition,[8]; at 0.5 µM,-55.6% (inactive)
same,inhibition,"[8]; measured here: combination with BGB at IC20, at 0.5 µM",-6.91%
same,inhibition,"[8]; measured here: combination with cisplatin at IC20, at 0.5 µM",-62.8%
same,inhibition,[9]; at 0.5 µM,-11.3% (inactive)
same,inhibition,"[9]; measured here: combo with BGB at IC20, at 0.5 µM",-13%
same,inhibition,"[9]; measured here: combo with cisplatin at IC20, at 0.5 µM",-15.8%
same,inhibition,[10]; at 0.5 µM,-4.48% (inactive)
same,inhibition,"[10]; measured here: inhibition with BGB combination, at 0.05 µM",-19.9%
same,inhibition,"[10]; measured here: inhibition with cisplatin combination, at 0.05 µM",-12.6%
same,inhibition,[11]; at 0.5 µM,-23.1% (inactive)
same,inhibition,[11]; [21],-11.4%
same,inhibition,[11]; [22],-13.5%
same,inhibition,[12]; at 0.5 µM,-24% (inactive)
same,inhibition,"[12]; measured here: BGB combination, at 0.5 µM",-21.8%
same,inhibition,"[12]; measured here: BGB combination, at 5 µM",39.5%
same,inhibition,"[12]; measured here: cisplatin combination, at 0.5 µM",-34.4%
same,inhibition,"[12]; measured here: cisplatin combination, at 5 µM",62.7%
same,inhibition,"[13]; BGB combination, concentration series, at 5 µM",56.4%
same,inhibition,[13]; at 0.5 µM,0.83% (inactive)
same,inhibition,"[13]; cisplatin combination, concentration series, at 5 µM",62.5%
same,inhibition,[14]; at 0.5 µM,13.8% (inactive)
same,inhibition,"[14]; measured here: combo with BGB IC20, at 0.5 µM",17.9%
same,inhibition,"[14]; measured here: combo with cisplatin IC20, at 0.5 µM",11.3%
same,inhibition,[15]; at 0.5 µM,-38.9% (inactive)
same,inhibition,"[15]; cisplatin combination, at 0.5 µM",-29.3%
same,inhibition,"[15]; cisplatin combination, at 5 µM",-3.12%
same,inhibition,"[15]; measured here: BGB IC40 combination 0.05 uM, at 0.05 µM",-31.2%
same,inhibition,"[15]; single agent, at 5 µM",-27%
same,inhibition,[16]; at 0.5 µM,-9.8% (inactive)
same,inhibition,"[16]; cisplatin combo, at 5 µM",15.6%
same,inhibition,"[16]; measured here: BGB IC40 combination, at 0.05 µM",-6.51%
same,inhibition,[16]; [21],3.15%
same,inhibition,"[16]; single agent, at 5 µM",-34.2%
same,inhibition,[17]; at 0.5 µM,10.3% (inactive)
same,inhibition,[17]; [19],-9.01%
same,inhibition,[17]; [20],19.9%
same,inhibition,"[17]; single agent, at 0.05 µM",29.3%
same,inhibition,"[17]; single agent, at 5 µM",63.9%
